From PubChem
Most compounds without a hit are left out; they make up all but 2.3% or so of the library.
Rce1 inh: yeast Rce1p protease inhibitors, primary screen, biochemical, fluorescence, cell-free homogeneous; AID 2563, 2010; actives 0.27% (n = 290,000); CAAX prenyl protease 2 (Saccharomyces cerevisiae (strain ATCC 204508 / S288c)), Q03530; calls only; yeast membranes, quenched prenylated peptide cleavage fluorescence;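 active means fall in fluorescence gain of 50% or more versus controls, with final raw signal at or below 3038400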;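 further: plate controls were neutral control wells for no effect and wells lacking membranes for full effect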
DNA FID counter: compounds displacing fluorescent DNA intercalator, primary screen, artefact control for HCV NS3 helicase inhibitor project, biochemical, FID fluorescence | DNA fluorescent intercalator displacement | inhibition, % at 7.9 µM | actives 0.17% (n = 290,000); in the data active means inhibition above about 37%;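 further: 0% = vehicle and 100% = reference compound; higher means more ethidium bromide displaced from hairpin DNA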
M18AAP inhibitor: PfM18AAP inhibitors, malaria aminopeptidase, primary screen, biochemical, QFRET, recombinant enzyme | H-Glu-NHMec fluorogenic cleavage | inhibition, % at 7.35 µM | actives 1.2% (n = 290,000) | AID 1822, 2009;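 active means inhibition above the campaign mean inhibition over all tested compounds plus 3 SD, cut at about 28% in these data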;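 further: 0% = plate median of test compound wells and 100% = 2 mM ZnCl2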
Kir21 inh: inhibitors of mouse Kir2.1 inward-rectifier potassium channel; Inward rectifier potassium channel 2 (Mus musculus), P35561; HEK293-Kir2.1, FluxOR thallium flux fluorescence; stronger effect = lower value; B-score at 10 µM; actives 0.85% (n = 310,000);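 active means fluorescence ratio B-score at or below minus 3 SD of library scores, with starting-brightness B-score within 2 SD, cut at about -4.2 in these data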;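 further: channel flux triggered by added potassium and thallium sulfate stimulus; B-score of peak minus minimum fluorescence over baseline after thallium stimulus; more negative B-score means stronger Kir2.1 block with less thallium influx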
Target sequence (P35561 whole entry, looked up): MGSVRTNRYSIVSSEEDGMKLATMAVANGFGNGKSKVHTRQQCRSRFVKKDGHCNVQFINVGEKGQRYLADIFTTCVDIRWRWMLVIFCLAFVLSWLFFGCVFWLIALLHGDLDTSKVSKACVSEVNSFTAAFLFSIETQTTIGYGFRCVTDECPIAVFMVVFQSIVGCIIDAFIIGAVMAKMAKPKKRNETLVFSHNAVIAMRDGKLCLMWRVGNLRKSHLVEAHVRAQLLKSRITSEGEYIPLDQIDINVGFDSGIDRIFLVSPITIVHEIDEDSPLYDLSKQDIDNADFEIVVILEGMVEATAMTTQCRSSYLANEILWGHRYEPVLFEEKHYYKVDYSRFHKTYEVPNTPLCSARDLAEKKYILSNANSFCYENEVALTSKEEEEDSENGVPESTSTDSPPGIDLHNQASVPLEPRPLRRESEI
Active calls of the source: *; i = inactive; u = inconclusive; x = no result given; + = active, no number.

SMILES	Rce1 inh	DNA FID counter	M18AAP inhibitor	Kir21 inh
O=C(CCCn1c(=O)[nH]c2ccc(Br)cc2c1=O)NCc1ccc(Cl)cc1	+	4	-2	0.61
Cc1ccc(-c2n[nH]c(=S)n2/N=C/C=C/c2ccccc2[N+](=O)[O-])cc1	i	-8	7	0.39
CN(C)CCCNc1oc(/C=C/c2ccccc2)nc1C#N	u	6	-19	0.12
O=C(Nc1ccc(C2=NCCN2)cc1)c1ccc(Cl)c(C(=O)Nc2ccc(C3=NCCN3)cc2)c1	i	49*	-8	0
Cc1ccc(NC(=O)CN2C(=O)NC(Cc3ccccc3)C2=O)c(Br)c1 (configuration not stated)	i	-8	0	-0.01
O=C1CC(c2ccc(F)cc2)Sc2ccccc2N1 (configuration not stated)	i	-5	1	1.2
N=C(N)c1ccc(/C=C/c2ccc(C(=N)N)cc2O)cc1	+	53*	-15	-0.56
CN1CCCC(OC(=O)c2ccccc2Br)C1 (configuration not stated)	i	1	-1	0.47
O=C(CN1CCOCC1)NNc1c2ccccc2nc2ccccc12	i	14	18	-0.06
Cc1ccc(C(C)C)c(OCC(=O)Nc2ccccc2N2CCN(C)CC2)c1	i	9	-5	-5.1*
c1ccc(-n2cnnc2SCc2cn3cccnc3n2)cc1	+	-7	-1	-1.9
CCn1c(SCCOc2ccc(Cl)cc2)nnc1-c1cccs1	i	-21	8	-5.8*
NCC/C=C1/c2ccccc2CSc2ccccc21	i	27	4	-4.3*
Cc1ccc(N2CC(C(=O)NCc3n[nH]c(=O)c4ccccc34)CC2=O)cc1 (configuration not stated)	i	x	x	-0.49
CC(=O)N1CCN(c2ccccc2NC(=O)COc2cc(C)ccc2C(C)C)CC1	i	-41	-7	-3.2
COc1ccccc1NC(=O)Cc1nnc(SCC(=O)Nc2nccs2)n1C	+	-14	-5	-1.2
COc1ccc(C(=O)NCc2nnc(SCC(=O)Nc3nc4ccccc4s3)o2)cc1	i	-41	13	2.4
Cc1cccc(C)c1NC(=O)CNC(=O)c1ccncc1	i	0	-4	-2
Cc1cc(C(C)(C)C)ccc1OCCn1ccnc1	i	2	9	0.09
CC1(C)CC(NC(=S)Nc2ccc(S(N)(=O)=O)cc2)CC(C)(C)N1	i	-5	2	-1.6
CCOc1cc(C)c(Cl)cc1S(=O)(=O)N1CCCC1	i	-11	-5	-5.5*
COc1ccc(C(=O)COc2ccc(F)cc2)c(O)c1	i	-5	2	-0.4
CC(C)(C)NCC(=O)N/N=C/c1ccc(OCc2ccccc2)cc1	i	-8	2	-4.3*
O=C1CSC(=S)N1/N=C/c1ccc(O)c(O)c1O	i	-6	68*	0.05
CCOC(=O)Cn1c(=N)n(CCOc2cccc(C)c2)c2ccccc21	x	14	1	x
SMILES	Rce1 inh	DNA FID counter	M18AAP inhibitor	Kir21 inh
Cc1cc(C)c(S(=O)(=O)NCc2ccc3c(c2)OCO3)cc1C	i	-18	-1	-4.3*
COc1ccc(CCn2c(=N)c(C(=O)NCCN3CCOCC3)cc3c(=O)n4ccccc4nc32)cc1OC	i	44*	4	0.66
CCNc1nc(NC(C)(C)C)nc(N(CC)n2cnnc2)n1	i	-14	-3	-1.1
O=[N+]([O-])c1ccc(C(O)CN2CCN(c3ccccc3)CC2)cc1 (configuration not stated)	i	0	-6	-0.33
O=C1C2Sc3[nH]c(=O)sc3C(c3ccccc3)C2C(=O)N1c1ccccc1 (configuration not stated)	i	-12	29*	-0.81
CCCCNC(=S)NNC(=O)c1cc(C2CC2)nc2ccccc12	i	-21	4	1.4
CCn1c(SCc2ccc(C#N)cc2)nnc1-c1cccc(Cl)c1	i	-26	3	-4.6*
COCCN1CCN(C(=O)C2CCC(=O)N(Cc3cccc(C(F)(F)F)c3)C2)CC1 (configuration not stated)	i	-13	-2	-1.3
C=CCN(C)CC/C=C1\c2ccccc2CSc2ccccc21	i	13	3	-4
N#CC1=C(N)C2=CCCC[C@H]2[C@H](c2cccc(F)c2)C1(C#N)C#N	i	-10	16	-5.4*
Cc1ccc(C)c(OCc2cc(C(=O)NC3CCOC(C)(C)C3)no2)c1 (configuration not stated)	i	-24	-6	-0.01
Oc1cccc(Nc2nc(-c3ccccc3Cl)nc3ccccc23)c1	i	-11	4	-0.08
CCc1cccc2c1NC(=O)C2(O)CC(=O)c1cccs1 (configuration not stated)	i	-4	-6	2.1
CC(CCc1ccccc1)NCc1cccc2ccccc12 (configuration not stated)	i	19	4	-9.7*
